aSyn UTR act: Activators working through SNCA 5'UTR binding (MLPCN). alpha-synuclein 5'UTR reporter, activators screen. activity score, % (tested at 7.5 µM), hits read low. hit rate 7.1% among 300,000. AID 1814; in the data active = activity score below about -60%
* hit, by the source's call. These entries were drawn from the full list.

SMILES | aSyn UTR act
CCOC(=O)C1CCCN(C(=O)CCC(=O)Nc2ccc3nc(N4CCOCC4)cc(C)c3c2)C1 (stereo not drawn) | -63*
CC(=O)COC(=O)c1ccc2noc(-c3ccccc3)c2c1 | -78*
COc1ccc(N=C2C(=Nc3ccc(OC)cc3)N(c3ccccc3)C(=S)N2C(=O)c2ccc(Cl)cc2)cc1 | -200*
Cc1ccc(NC(=O)Nc2ccc3c(c2)OCO3)c(OC(F)F)c1 | -106*
CCOc1ccc(C(=O)NC(=S)Nc2cccnc2)cc1 | -135*
N#CC1(c2ccc(NC(=O)c3ccccc3)cc2)CCCC1 | -89*
Cc1c(Cl)cccc1N=c1c([N+](=O)[O-])nn(-c2ccccc2)n1O | -141*
O=C(NCC(=O)N1CCN(c2ncccn2)CC1)c1cccs1 | -66*
O=c1c2c3c(sc2nc2sc(C4CC4)nn12)CCCC3 | -130*
CCOC(=O)Nc1nc2ccccc2s1 | -125*
O=C(Nc1nc2cc3c(cc2s1)OCCO3)c1ccc(N2C(=O)CCC2=O)cc1 | -65*
CCCOc1ncnc2c1[nH]c1ccccc12 | -142*
CN[C@H]1CCc2cc(OC)c(OC)c(OC)c2-c2ccc(OC)c(=O)cc21 | 90
Cc1ccc(-c2nc3ccccc3o2)cc1NC(=S)NC(=O)c1cccs1 | -75*
CC(C)(C)c1ccc(C(=O)NCCC(=O)N2CCCC2)cc1 | -105*
COc1ccc(C(=O)CNc2ccccc2Br)cc1 | -181*
O=C(Nc1ccc(S(=O)(=O)N2CCOCC2)cc1)c1ccc([N+](=O)[O-])o1 | -120*
COc1cc(/C=C/[N+](=O)[O-])ccc1OC(=O)/C=C/c1ccc(F)cc1 | -72*
COc1ccc(NC(=O)Nc2ccccc2F)c(C)c1 | -98*
CS(=O)(=O)N1CCN(c2ccc(NC(=O)c3ccc([N+](=O)[O-])o3)cc2)CC1 | 72
Cc1ccc(C(=O)Nc2ccc3cn[nH]c3c2)cc1S(=O)(=O)N1CCCCC1 | -111*
COCCNC(=O)c1noc2c1CCc1cc(OC)ccc1-2 | -98*
CC(C)(C)Nc1nc(N2CCCC2)nc(N2CCCC2)n1 | 68
Fc1ccc(-c2nnc(-c3ccc(Cl)cc3)o2)cc1 | -194*
CC(=O)c1c(C)[nH]c(C(=O)OCCOc2ccccc2)c1C | 67
SMILES | aSyn UTR act
O=C(Nc1cccc2c1CCCC2)c1cc([N+](=O)[O-])ccc1Cl | -79*
NC(=O)c1ccccc1N/C=C/C(=O)c1ccc(F)cc1 | -65*
C=CC(=O)N=c1sc2ccccc2n1-c1ccccc1 | 70
Clc1ccccc1OCCCOc1cccc2cccnc12 | -118*
COc1cc(CNc2ncn[nH]2)ccc1OCc1cccc(C)c1 | -95*
O=C(Nc1ccc(-c2nc3cccnc3s2)cc1)c1ccc(Br)o1 | -159*
CC(C)(C)c1cc[n+](C2=C([O-])c3ccccc3C(=O)/C2=N\S(=O)(=O)c2cccs2)cc1 | 69
Cc1sc(NC(=O)c2ccc(F)cc2)c(CN2CCCCCC2)c1C | -174*
Cc1cc2ncn(/N=C/c3ccc([N+](=O)[O-])o3)c2cc1C | -122*
NC(=O)c1oc2ccccc2c1NC(=O)c1ccc([N+](=O)[O-])o1 | 100
Fc1ccc(-c2csc(N3CCC(c4ccccc4)C3)n2)cc1 (stereo not drawn) | -199*
COc1ccc2nc3ccccc3nc2c1N | -67*
O=C(CCCOc1ccccc1)Nc1nc2ccccc2[nH]1 | -115*
CCOC(=O)c1ccc(NC(=O)N(CC)CC)cc1 | -115*
O=C(O)c1ccc2nc(-c3ccccc3)c(-c3ccccc3)nc2c1 | -93*
COc1ccc(/C(N)=N/OC(=O)CCc2ccccc2)cc1 | -100*
CCOC(=O)c1sc(=NC(=O)c2ccccc2Br)n(C)c1C | -101*
CCCOc1ccc(-c2csc(N)n2)cc1[N+](=O)[O-] | -81*
CCC(C)NC(=O)Cn1c(COc2ccc(Cl)cc2Cl)nc2ccccc21 (stereo not drawn) | -122*
CC(=O)c1c(C)oc2ccc(OCc3ccccc3)cc12 | -71*
Cc1ccccc1CNC(=O)Cc1ccccc1[N+](=O)[O-] | -96*
CCN1C(=O)C(=Cc2cccc(OC)c2Oc2ccc([N+](=O)[O-])cc2[N+](=O)[O-])SC1=S | 80
Clc1ccc(-c2nc(-c3ccncc3)no2)c(Cl)c1 | -104*
C/C(=N\OC(=O)NC(C)C)c1sc(-c2ccccc2)nc1C | -141*
Nc1nonc1C(=O)N/N=C/c1ccc(-c2cccc(C(=O)O)c2)o1 | -63*
SMILES | aSyn UTR act
COc1ccc(/C=C(\C#N)c2nc3ccccc3[nH]2)cc1O | -144*
COc1ccc(/C=C/C(=O)NC2CCCCCC2)cc1S(=O)(=O)N1CCOCC1 | -75*
CCOc1ccc(-c2cc(CCCC(=O)Nc3cc(OC)ccc3OC)no2)cc1 | 83
O=C(Nc1csc([N+](=O)[O-])c1)Nc1ccccc1Cl | -89*
COCCc1nc2ccc(C(=O)N(C)Cc3cccc(-n4cccn4)c3)cc2o1 | -75*
CSc1ccc(/C=N/NC(=O)c2ccccc2Cl)cc1 | -109*
COc1cccc(Nc2nc3ccccc3n3nnnc23)c1 | -65*
Cc1ccc2nc(N/C(=N/S(=O)(=O)c3ccc(F)cc3F)c3ccccc3)sc2c1 | -108*
CN(C)/C=C1\C(=O)N(c2ccc(Cl)c(Cl)c2)CS1(=O)=O | -81*
O=C(CNc1cccc(F)c1)N1CCc2ccccc2C1 | -195*
Cc1ccc(C(=O)/C=C/Nc2ccccn2)cc1 | 75
Cc1ccccc1OCC(=O)OCC(=O)c1ccc(OCc2ccccc2)cc1 | -112*
O=C(Nc1cnn(Cc2c(Cl)cccc2Cl)c1)c1ccc([N+](=O)[O-])cc1 | -65*
O=C(CSCc1ccccc1)N=Nc1c(O)[nH]c2ccccc12 | -79*
Cc1ccccc1-c1nc2cc(N)ccc2o1 | -123*
COc1ccc([C@@H](C)NC(=O)c2ccc3oc(C(C)C)nc3c2)cc1 | -70*
COc1cccc(C2c3c(oc4ccccc4c3=O)C(=O)N2Cc2ccco2)c1 (stereo not drawn) | -99*
CN(C)/C=N/c1c(C#N)cnn1-c1nc2ccccc2s1 | -96*
O=c1c(-c2ccc(O)cc2)coc2cc(O)ccc12 | -93*
Cc1cc(C)n(-c2nc(-c3ccc(Cl)cc3)cs2)n1 | -93*
COc1ccc(NC(=O)CCC(=O)N/N=C/c2ccc([N+](=O)[O-])s2)cc1 | -79*
Cc1ccc(CNc2nc3ccccc3s2)s1 | 78
Oc1ccccc1N=Cc1sc2ccccc2c1Cl | -104*
CC1CCCN(c2ccc([N+](=O)[O-])cc2C(=O)c2ccccc2)C1 (stereo not drawn) | 84
O=C(N/N=C1/CC2C=CCC12)c1ccc(Br)o1 (stereo not drawn) | -83*
SMILES | aSyn UTR act
COCCn1c(=O)[nH]c2cc(C(=O)Nc3cccc(F)c3)ccc2c1=O | -113*
Cn1c(SCc2c(Cl)cccc2Cl)nnc1-c1cccs1 | -62*
CCC(=O)Nc1nc2ccc3nc(C)sc3c2s1 | -151*
CCCCNC(=O)C1CC(c2cccc(F)c2)=NO1 (stereo not drawn) | -94*
C/C(N)=C(/C#N)C(=O)CSc1nnc(-c2ccc3c(c2)OCO3)o1 | 60
Cc1ccc2c(c1)N=C(c1ccc(Cl)cc1)CO2 | -152*
Cc1ccccc1CSc1nnc(-c2cnccn2)n1C | -105*
Cc1ccc(-c2nc(C#N)c(NCCc3ccccn3)o2)cc1 | -151*
O=C(CCN1C(=O)/C(=C/c2ccc(F)cc2)SC1=S)NC1C=CS(=O)(=O)C1 (stereo not drawn) | -73*

Source: PubChem
